PubChem BioAssay AID1159580 (chemical genetic matrix, 2015)
In all, about 5,500 compounds went through this assay and about 2,000 (36%) were called active. Inconclusive results (about 18%) are left out. Cut-off read from the data, not from the text of the source: active = normalized growth mostly below about 0.91 (no sharp cut-off); inconclusive = no clear call, values can overlap the other calls; inactive = mostly above about 0.92. Some of the results follow.

Assay: chemical genetic growth profiling, strain panel (AID 1159580);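 note: tested at 20 µM; growth read once vehicle control cultures reached saturation at 30 °C; 1 = growth at the plate median or of vehicle wells; lower values mean less growth of the strain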
Settings: S. cerevisiae deletion strains, growth OD
[1] = locus YHR030C, strain SLT2, stronger effect = lower value
[2] = locus YHR079C, strain IRE1, stronger effect = lower value
[3] = locus YJL095W, strain BCK1, stronger effect = lower value
[4] = locus YJR066W, strain TOR1, stronger effect = lower value
[5] = locus YLR113W, strain HOG1, stronger effect = lower value
[6] = locus YNL183C, strain NPR1, stronger effect = lower value
[7] = locus YOR231W, strain MKK1, stronger effect = lower value
[8] = locus YPL256C, strain CLN2, stronger effect = lower value

Measured: normalized growth

Cc1ccc(C(O)(c2ccccc2)c2ccccc2)c2ccccc12
inactive: locus YAR019C, strain CDC15, stronger effect = lower value 0.992 | locus YBL105C, strain PKC1, stronger effect = lower value 0.985 | locus YBR135W, strain CKS1, stronger effect = lower value 0.98 | locus YBR136W, strain MEC1, stronger effect = lower value 0.983 | locus YBR160W, strain CDC28, stronger effect = lower value 0.985 | locus YDL017W, strain CDC7, stronger effect = lower value 0.992 | locus YDL028C, strain MPS1, stronger effect = lower value 0.985 | locus YDL101C, strain DUN1, stronger effect = lower value 0.97 | locus YDL108W, strain KIN28, stronger effect = lower value 0.981 | locus YDL132W, strain cdc53, stronger effect = lower value 0.976 | locus YDL214C, strain PRR2, stronger effect = lower value 0.963 | locus YDR052C, strain DBF4, stronger effect = lower value 0.992 | locus YDR054C, strain cdc34, stronger effect = lower value 0.988 | locus YDR226W, strain ADK1, stronger effect = lower value 0.983 | locus YDR477W, strain SNF1, stronger effect = lower value 0.975 | locus YER123W, strain YCK3, stronger effect = lower value 1 | locus YER133W, strain GLC7, stronger effect = lower value 0.998 | locus YFL009W, strain cdc4, stronger effect = lower value 0.982 | locus YFL029C, strain CAK1, stronger effect = lower value 0.993 | locus YFR003C, strain YPI1, stronger effect = lower value 0.988 | locus YFR019W, strain FAB1, stronger effect = lower value 0.952 | locus YFR028C, strain CDC14, stronger effect = lower value 0.979 | locus YGR040W, strain KSS1, stronger effect = lower value 0.947 | locus YGR052W, strain FMP48, stronger effect = lower value 0.982 | locus YGR092W, strain DBF2, stronger effect = lower value 0.907 | [1] 1.02 | [2] 0.996 | locus YHR082C, strain KSP1, stronger effect = lower value 1 | locus YHR205W, strain SCH9, stronger effect = lower value 0.858 | locus YIL147C, strain SLN1, stronger effect = lower value 0.993 | [3] 0.904 | locus YJL128C, strain PBS2, stronger effect = lower value 0.926 | locus YJL157C, strain FAR1, stronger effect = lower value 0.997 | locus YJR016C, strain ILV3, stronger effect = lower value 0.995 | locus YJR066W, strain TOR1 (second series), stronger effect = lower value 0.963 | [4] 1.01 | locus YKL048C, strain ELM1, stronger effect = lower value 0.965 | locus YKL067W, strain YNK1, stronger effect = lower value 0.975 | locus YKL101W, strain HSL1, stronger effect = lower value 0.953 | locus YKL193C, strain SDS22, stronger effect = lower value 0.989 | locus YKL203C, strain TOR2, stronger effect = lower value 1.01 | [5] 0.936 | locus YLR133W, strain CKI1, stronger effect = lower value 0.949 | locus YLR403W, strain SFP1, stronger effect = lower value 0.916 | locus YML070W, strain DAK1, stronger effect = lower value 0.959 | locus YMR001C, strain CDC5, stronger effect = lower value 0.988 | locus YMR205C, strain PFK2 (second series), stronger effect = lower value 0.976 | locus YMR277W, strain FCP1, stronger effect = lower value 0.991 | locus YNL006W, strain LST8, stronger effect = lower value 0.984 | locus YNL020C, strain ARK1, stronger effect = lower value 0.955 | locus YNL161W, strain CBK1, stronger effect = lower value 0.98 | [6] 0.987 | locus YNL207W, strain RIO2, stronger effect = lower value 0.991 | locus YNL222W, strain SSU72, stronger effect = lower value 0.983 | locus YNL307C, strain MCK1 (second series), stronger effect = lower value 0.904 | locus YOL078W, strain AVO1, stronger effect = lower value 0.979 | locus YOL136C, strain PFK27, stronger effect = lower value 0.929 | locus YOR061W, strain CKA2, stronger effect = lower value 0.979 | locus YOR119C, strain RIO1, stronger effect = lower value 1.05 | [7] 0.966 | locus YOR329C, strain SCD5, stronger effect = lower value 0.992 | locus YPL031C, strain PHO85, stronger effect = lower value 0.983 | locus YPL153C, strain RAD53, stronger effect = lower value 1 | locus YPL204W, strain HRR25, stronger effect = lower value 0.956 | locus YPL209C, strain IPL1, stronger effect = lower value 0.983 | [8] 1.04 | locus YPR025C, strain CCL1, stronger effect = lower value 0.99 | locus YPR106W, strain ISR1, stronger effect = lower value 0.97 | locus YPR111W, strain DBF20, stronger effect = lower value 0.953 | strain NNK1, stronger effect = lower value 0.976 | strain TSCII, stronger effect = lower value 0.982

CCCCCCCCCCCCCCCCCCCCCCO
inactive: [1] 1.08 | [2] 0.973 | [3] 0.989 | [4] 0.967 | [5] 0.965 | [6] 0.916 | [7] 0.99 | [8] 0.99
